Assay results from PubChem BioAssay (NCI).
Compounds without any hit were thinned out: in the full panel of roughly 83,000, 20% have a hit.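 Step 1: grow cells in 96-well plates. Step 2: add test compound at a single concentration. Step 3: incubate 48 h. Step 4: record percent growth.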 The source made the active and inactive calls. Rule for the calls: active = growth percent below 10; inactive = the rest.

Legend:
Test in all cases: NCI-60 one-dose screen, 48 h (100 = growth as untreated, 0 = no growth, -100 = all killed)
Conditions in all cases: 10 µM unless noted
[1] = system: SR leukemia
[2] = system: RPMI-8226 leukemia
[3] = system: OVCAR-8 ovarian
[4] = system: OVCAR-5 ovarian
[5] = system: OVCAR-4 ovarian
[6] = system: SK-OV-3 ovarian
[7] = system: IGROV1 ovarian
[8] = system: OVCAR-3 ovarian
[9] = system: HS 578T breast
[10] = system: NCI/ADR-RES ovarian
[11] = system: T-47D breast
[12] = system: BT-549 breast
[13] = system: MDA-MB-435 melanoma
[14] = system: SW-620 colon
[15] = system: MCF7 breast
[16] = system: HCC-2998 colon
[17] = system: KM12 colon
[18] = system: HCT-116 colon

Measured: growth

Cc1cc2nc3c4ccccc4n(CCN(C)C)c3nc2cc1C
inactive: [4] 15.6% | [6] 13.3% | [8] 18% | [11] 32.2% | [12] 53.1% | [16] 22.1% | [17] 17.4%
active: [1] 4.17% | [2] -19.7% | [3] 6.84% | [5] -1.33% | [7] 5.07% | [9] 3.81% | [10] 6.55% | [13] 8.26% | [14] -30.8% | [15] -0.456%

Cc1ccc(/C=C(\C#N)C(=O)Nc2ncc(Cc3cc(Cl)ccc3Cl)s2)o1
active: [5] 1.2%
inactive: [1] 90.1% | [2] 49.3% | [3] 49.8% | [4] 69.6% | [6] 62% | [7] 71.7% | [8] 75.4% | [9] 13% | [10] 52.5% | [11] 51.1% | [12] 65.4% | [14] 53.4% | [15] 49.6% | [18] 54.4% | [16] 29.7% | [17] 27%

COc1ccc(OC)c(-c2cn3nc(-c4c[nH]c5ccc(Br)cc45)sc3n2)c1
inactive: [1] 22.1% | [2] 79.3% | [3] 25.6% | [4] 47.9% | [6] 80.8% | [7] 40.6% | [8] 60% | [9] 43.7% | [10] 32.1% | [11] 35.2% | [12] 76.2% | [13] 24% | [15] 12.5% | [16] 27.2% | [17] 11%
active: [5] -21.3% | [14] -3.33%

CCCCNC1=C(OCC)C(=O)c2ccccc2C1=O
inactive: [1] 112% | [2] 88.1% | [3] 101% | [4] 150% | [5] 94.3% | [6] 119% | [7] 115% | [8] 98.3% | [9] 84.2% | [10] 97.3% | [11] 89.6% | [12] 76.5% | [13] 96.8% | [14] 104% | [15] 76.3% | [16] 95.1% | [17] 93.7%

CCN(CC)CCNC(=O)c1ccc(-c2nc3ccc4[nH]ncc4c3c3c2CCCC3)cc1
active: [1] 6.02%
inactive: [2] 52.1% | [3] 59% | [4] 87.3% | [5] 76.1% | [6] 44.1% | [7] 35.3% | [8] 78.4% | [9] 41.6% | [10] 70.9% | [11] 44.6% | [12] 59.5% | [13] 42.9% | [14] 28.4% | [15] 62.4% | [16] 84.3% | [17] 46.2%

C#CCn1cnc2c(Nc3cccc(NC(=O)CCl)c3)ncnc21
inactive: [2] 10.4% | [3] 50% | [4] 43.7% | [5] 26.9% | [6] 49.6% | [8] 31.6% | [9] 50% | [10] 49.1% | [11] 34.7% | [12] 35.1% | [13] 22.6% | [14] 20.6% | [15] 14.1% | [16] 77.6% | [17] 37.7%
active: [1] 9.78% | [7] 7.54%

COc1ccc2c(c1)c(-c1cc(-c3cn(C)c4ccc(OC)cc34)on1)cn2C
inactive: [1] 104% | [2] 84.6% | [3] 97.5% | [4] 78.5% | [5] 112% | [6] 93.3% | [7] 87.4% | [8] 107% | [9] 90.3% | [10] 95.4% | [11] 80.9% | [12] 127% | [13] 116% | [14] 91.8% | [15] 89% | [16] 101% | [17] 106%

N=C(N)SCc1cccc2c(CSC(=N)N)cccc12
inactive: [1] 92.9% | [2] 107% | [3] 102% | [4] 92.4% | [5] 116% | [6] 113% | [7] 99.2% | [8] 102% | [9] 100% | [10] 105% | [11] 96.2% | [12] 107% | [13] 107% | [14] 103% | [15] 98.2% | [16] 104% | [17] 94.5%

COc1cc(/C=N/Nc2ccccc2F)cc(OC)c1OC
inactive: [1] 90.9% | [2] 83.8% | [3] 92% | [4] 94.6% | [5] 92.3% | [6] 111% | [7] 86.1% | [8] 108% | [9] 94.9% | [10] 99.6% | [11] 67.7% | [12] 96% | [13] 94.3% | [14] 93.6% | [15] 78.3% | [16] 108% | [17] 86.3%

Cc1c2cc[nH]c(=O)c2c(C)c2c1[nH]c1ccc(OC(=O)c3ccccc3)cc12
inactive: [2] 40.2% | [3] 28.4% | [4] 53.1% | [5] 62.5% | [7] 30.6% | [8] 44.3% | [9] 19.3% | [10] 27.7% | [11] 10.3% | [12] 40.8% | [14] 28% | [15] 20.3% | [18] 22.7% | [16] 57.7% | [17] 39%
active: [1] 4.29% | [6] 8.11%

C=NNc1ccccc1
inactive: [1] 74% | [2] 97.6% | [3] 95.1% | [4] 109% | [5] 102% | [6] 102% | [7] 88.7% | [8] 102% | [9] 97.7% | [10] 84.4% | [11] 90.6% | [12] 91.6% | [14] 102% | [15] 83.3% | [18] 80.7% | [16] 94.5% | [17] 80.5%

CCOC(=O)c1c(NC(=O)c2ccc(C(C)(C)C)cc2)sc2cc(O)ccc12
inactive: [1] 87.9% | [2] 104% | [3] 92.7% | [4] 104% | [5] 104% | [6] 109% | [7] 80.8% | [8] 110% | [9] 105% | [10] 89.2% | [11] 82.7% | [12] 94.7% | [14] 91.7% | [15] 88.4% | [18] 92.7% | [16] 104% | [17] 86%

CCCNc1nc2ccccc2c2c(=O)c3cccc(Cl)c3sc12
inactive: [1] 82.7% | [2] 103% | [3] 95.4% | [4] 96.5% | [5] 81.9% | [6] 88.4% | [7] 70.1% | [8] 111% | [9] 114% | [10] 101% | [11] 51.8% | [12] 99% | [13] 101% | [14] 97.8% | [15] 31.2% | [16] 103% | [17] 90.4%

O=C(CCCCNC(=O)c1cc(=O)c(O)co1)Nc1ccccc1
inactive: [1] 14.3% | [2] 50.4% | [3] 93.6% | [4] 119% | [5] 79.3% | [6] 119% | [7] 99% | [8] 47.4% | [9] 92.9% | [10] 87% | [11] 34.6% | [12] 98.4% | [13] 98.1% | [14] 45.8% | [15] 66.1% | [16] 110% | [17] 99.7%

O=c1[nH]cnc2c1C(c1ccc(Br)cc1)c1sc3c(F)cccc3c1O2 (stereo unspecified)
inactive: [1] 54.7% | [2] 60.4% | [3] 95.3% | [4] 90.7% | [5] 94.9% | [6] 117% | [7] 84.4% | [8] 107% | [9] 85.2% | [10] 100% | [11] 83.9% | [12] 99.1% | [13] 100% | [14] 90.6% | [15] 77.3% | [16] 111% | [17] 88.8%

C#CCOc1ccc2ncnc(Nc3cccc(NC(=O)CCl)c3)c2c1
inactive: [1] 30.3% | [2] 64.2% | [3] 54.6% | [4] 104% | [5] 82.7% | [6] 113% | [8] 51.3% | [9] 90.5% | [10] 90.8% | [11] 85.2% | [12] 68.6% | [14] 33.5% | [15] 41.9% | [18] 22.9% | [16] 99.4% | [17] 71%
active: [7] -37.7%

COc1ccc(/C=C/C(=O)c2ccc(NC(=O)CSc3nnc(-c4cc(-c5ccccc5)nc5ccccc45)n3-c3ccccc3)cc2)cc1
inactive: [1] 79.7% | [2] 96.6% | [3] 93.5% | [4] 93.4% | [5] 96% | [6] 109% | [7] 111% | [8] 102% | [9] 93.1% | [10] 97.1% | [11] 80.3% | [12] 96.3% | [13] 97.9% | [14] 96.6% | [15] 93.7% | [16] 107% | [17] 89.5%

CCN1C(=O)N(CC)C2C1NN=c1s/c(=C\c3cc4ccccc4[nH]3)c(=O)n12 (stereo unspecified)
active: [2] -32.1% | [3] -14.2% | [10] 3.61% | [11] 2.04% | [13] -9.5% | [15] 3.88%
inactive: [1] 22.8% | [4] 33.9% | [5] 32.9% | [6] 31.7% | [7] 12.1% | [8] 11.7% | [9] 13.8% | [12] 12.2% | [14] 19.8% | [16] 10.3% | [17] 10.3%
